# Data from PMC7862700, “An all-to-all approach to the identification of sequence-specific readers for epigenetic DNA modifications on cytosine”.
# What was measured:
# Test in all cases: DAPPL (digital affinity profiling via proximity ligation, sequencing); 10 mM Tris-HCl pH 7.5, 50 mM NaCl, 1 mM DTT, 4% glycerol, room temperature, 30 min; GST-TFs on glutathione beads, 16-mer random dsDNA library, 0.1% formaldehyde crosslink after washing; high values mean tight binding
# [1] = target: T1, FLI1 (Homo sapiens, UniProt Q01543 1-452); conditions: protein: recombinant; tags: N-terminal GST; dsDNA, one strand shown
# T1 sequence: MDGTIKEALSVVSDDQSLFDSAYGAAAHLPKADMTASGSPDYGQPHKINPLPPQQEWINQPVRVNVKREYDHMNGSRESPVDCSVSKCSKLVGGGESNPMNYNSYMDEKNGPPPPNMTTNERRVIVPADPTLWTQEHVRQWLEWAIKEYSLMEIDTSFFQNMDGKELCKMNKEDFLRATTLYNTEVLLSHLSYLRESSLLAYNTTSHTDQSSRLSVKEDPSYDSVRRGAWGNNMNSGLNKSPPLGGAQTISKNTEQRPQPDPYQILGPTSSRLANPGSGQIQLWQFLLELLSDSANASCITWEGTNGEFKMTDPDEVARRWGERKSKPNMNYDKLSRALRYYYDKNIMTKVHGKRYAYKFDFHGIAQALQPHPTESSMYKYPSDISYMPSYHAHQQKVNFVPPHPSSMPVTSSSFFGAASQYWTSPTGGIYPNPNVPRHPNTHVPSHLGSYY
# Outline: (§1)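 A tag-only sample was pooled with DNA-barcoded human transcription factors that had been expressed in yeast as GST fusions and captured on glutathione beads. The pools were incubated for 30 min at room temperature with 200 nmole of a random double-stranded 16-mer DNA library in Tris/NaCl/DTT/glycerol buffer, then washed, crosslinked with 0.1% formaldehyde, proximity-ligated (BsaI/T4 ligase, 1 h, 37 °C), PCR-amplified and sequenced on an Illumina NextSeq500. Binding signal is each hexamer's read frequency for a factor divided by its frequency for the tag-only sample.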
# [2] = target: T2, ELK1 (Homo sapiens, UniProt P19419 1-428); conditions: protein: recombinant; tags: N-terminal GST; dsDNA, one strand shown
# T2 sequence: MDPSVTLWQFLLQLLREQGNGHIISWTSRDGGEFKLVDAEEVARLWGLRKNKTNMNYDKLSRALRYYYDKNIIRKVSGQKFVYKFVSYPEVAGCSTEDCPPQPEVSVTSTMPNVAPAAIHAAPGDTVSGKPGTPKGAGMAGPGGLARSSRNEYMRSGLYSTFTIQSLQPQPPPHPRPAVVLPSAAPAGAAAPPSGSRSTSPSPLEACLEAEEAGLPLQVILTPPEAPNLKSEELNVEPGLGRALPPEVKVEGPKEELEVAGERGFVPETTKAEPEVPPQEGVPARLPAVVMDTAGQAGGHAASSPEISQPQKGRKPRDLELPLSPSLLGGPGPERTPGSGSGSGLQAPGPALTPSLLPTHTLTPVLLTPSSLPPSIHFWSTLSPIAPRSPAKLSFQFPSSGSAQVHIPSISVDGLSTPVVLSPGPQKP
# Outline: as §1
# [3] = target: T3, GABPA (Homo sapiens, UniProt Q06546 1-454); conditions: protein: recombinant; tags: N-terminal GST; dsDNA, one strand shown
# T3 sequence: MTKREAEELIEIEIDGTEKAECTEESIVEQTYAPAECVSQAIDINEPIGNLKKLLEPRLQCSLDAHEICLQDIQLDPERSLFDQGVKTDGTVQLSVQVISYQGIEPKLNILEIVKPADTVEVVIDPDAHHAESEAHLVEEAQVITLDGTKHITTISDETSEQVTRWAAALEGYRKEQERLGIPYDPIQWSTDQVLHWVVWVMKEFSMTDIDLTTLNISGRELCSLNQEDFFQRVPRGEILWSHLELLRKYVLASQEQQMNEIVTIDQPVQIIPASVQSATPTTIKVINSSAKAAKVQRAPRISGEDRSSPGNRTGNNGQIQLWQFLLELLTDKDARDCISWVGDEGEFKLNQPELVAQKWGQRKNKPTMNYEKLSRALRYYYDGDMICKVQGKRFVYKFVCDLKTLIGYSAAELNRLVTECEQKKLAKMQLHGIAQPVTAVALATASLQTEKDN
# Outline: as §1
# [4] = target: T4, ERG (Homo sapiens, UniProt P11308 1-479); conditions: protein: recombinant; tags: N-terminal GST; dsDNA, one strand shown
# T4 sequence: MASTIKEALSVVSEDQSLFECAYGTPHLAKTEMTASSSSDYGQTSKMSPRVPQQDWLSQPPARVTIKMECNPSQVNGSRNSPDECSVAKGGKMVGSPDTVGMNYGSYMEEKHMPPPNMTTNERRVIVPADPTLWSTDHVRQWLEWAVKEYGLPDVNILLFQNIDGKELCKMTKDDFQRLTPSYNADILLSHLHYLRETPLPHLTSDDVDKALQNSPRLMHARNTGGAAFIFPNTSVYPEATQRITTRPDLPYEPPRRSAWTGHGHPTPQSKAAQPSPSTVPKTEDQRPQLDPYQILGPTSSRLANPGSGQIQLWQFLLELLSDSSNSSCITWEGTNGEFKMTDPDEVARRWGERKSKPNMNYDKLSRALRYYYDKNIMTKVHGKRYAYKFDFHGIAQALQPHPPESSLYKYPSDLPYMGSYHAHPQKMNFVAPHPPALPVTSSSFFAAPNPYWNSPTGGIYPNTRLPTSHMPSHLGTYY
# Outline: as §1
# [5] = target: ELF1 (Homo sapiens, UniProt P32519 1-619); conditions: protein: recombinant; tags: N-terminal GST; dsDNA, one strand shown
# Chain of ELF1 (P32519 whole entry): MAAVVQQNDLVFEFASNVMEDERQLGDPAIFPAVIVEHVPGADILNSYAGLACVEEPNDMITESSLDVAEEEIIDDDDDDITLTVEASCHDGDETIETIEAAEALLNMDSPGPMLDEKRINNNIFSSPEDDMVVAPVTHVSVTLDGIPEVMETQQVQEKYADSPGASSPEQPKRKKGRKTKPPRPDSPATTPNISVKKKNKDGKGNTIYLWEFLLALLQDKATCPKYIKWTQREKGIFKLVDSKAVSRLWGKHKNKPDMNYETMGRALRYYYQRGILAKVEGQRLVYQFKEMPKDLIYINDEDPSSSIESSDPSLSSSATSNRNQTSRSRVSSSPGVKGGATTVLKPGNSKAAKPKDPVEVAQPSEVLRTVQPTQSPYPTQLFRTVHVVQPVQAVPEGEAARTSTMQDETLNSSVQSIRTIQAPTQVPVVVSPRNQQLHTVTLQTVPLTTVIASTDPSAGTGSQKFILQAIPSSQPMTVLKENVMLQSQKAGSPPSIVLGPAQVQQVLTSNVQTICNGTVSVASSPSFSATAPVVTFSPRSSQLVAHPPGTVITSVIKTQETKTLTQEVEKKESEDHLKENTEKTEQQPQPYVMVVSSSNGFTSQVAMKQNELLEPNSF
# Outline: as §1
# [6] = target: T5, EHF (Homo sapiens, UniProt Q9NZC4 1-300); conditions: protein: recombinant; tags: N-terminal GST; dsDNA, one strand shown
# T5 sequence: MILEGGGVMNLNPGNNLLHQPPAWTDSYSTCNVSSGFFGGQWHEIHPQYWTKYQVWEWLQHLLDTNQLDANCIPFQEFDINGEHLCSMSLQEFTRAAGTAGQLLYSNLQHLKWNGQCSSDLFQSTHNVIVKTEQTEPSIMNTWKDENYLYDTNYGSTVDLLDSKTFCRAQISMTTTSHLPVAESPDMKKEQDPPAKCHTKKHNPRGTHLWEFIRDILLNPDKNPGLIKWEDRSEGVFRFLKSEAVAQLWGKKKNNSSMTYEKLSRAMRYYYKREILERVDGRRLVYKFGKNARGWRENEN
# Outline: as §1
# [7] = target: SPI1 (Homo sapiens, UniProt P17947 1-270); conditions: protein: recombinant; tags: N-terminal GST; dsDNA, one strand shown
# Outline: as §1
# [8] = target: SPIB (Homo sapiens, UniProt Q01892 1-262); conditions: protein: recombinant; tags: N-terminal GST; dsDNA, one strand shown
# Chain of SPIB (Q01892 whole entry): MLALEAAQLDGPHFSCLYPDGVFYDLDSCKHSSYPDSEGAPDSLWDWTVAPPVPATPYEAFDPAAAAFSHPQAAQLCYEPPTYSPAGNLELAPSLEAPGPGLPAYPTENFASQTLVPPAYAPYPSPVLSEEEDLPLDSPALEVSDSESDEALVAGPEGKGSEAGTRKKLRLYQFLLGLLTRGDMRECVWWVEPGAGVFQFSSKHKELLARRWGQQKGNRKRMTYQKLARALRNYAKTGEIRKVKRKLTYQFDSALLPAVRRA
# Outline: as §1
# [9] = target: T6, ELK3 (Homo sapiens, UniProt P41970 1-407); conditions: protein: recombinant; tags: N-terminal GST; dsDNA, one strand shown
# T6 sequence: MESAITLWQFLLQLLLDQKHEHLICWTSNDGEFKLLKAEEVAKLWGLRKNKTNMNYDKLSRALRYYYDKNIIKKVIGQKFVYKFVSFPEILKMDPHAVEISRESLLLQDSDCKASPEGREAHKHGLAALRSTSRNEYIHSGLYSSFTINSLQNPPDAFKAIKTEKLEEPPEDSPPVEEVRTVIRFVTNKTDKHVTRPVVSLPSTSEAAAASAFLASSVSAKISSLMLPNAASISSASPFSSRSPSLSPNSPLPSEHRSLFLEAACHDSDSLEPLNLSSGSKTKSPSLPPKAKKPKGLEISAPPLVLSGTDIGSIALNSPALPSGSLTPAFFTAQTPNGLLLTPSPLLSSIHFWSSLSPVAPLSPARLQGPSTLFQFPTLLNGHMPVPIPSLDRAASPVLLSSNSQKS
# Outline: as §1
# [10] = target: T7, FEV (Homo sapiens, UniProt Q99581 1-238); conditions: protein: recombinant; tags: N-terminal GST; dsDNA, one strand shown
# T7 sequence: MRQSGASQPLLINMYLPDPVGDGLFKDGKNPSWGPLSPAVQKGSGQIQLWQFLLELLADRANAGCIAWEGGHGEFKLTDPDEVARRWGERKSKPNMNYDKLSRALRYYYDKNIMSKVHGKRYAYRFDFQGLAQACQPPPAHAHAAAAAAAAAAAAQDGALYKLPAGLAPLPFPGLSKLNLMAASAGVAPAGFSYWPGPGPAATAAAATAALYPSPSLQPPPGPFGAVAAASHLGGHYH
# Outline: as §1
# [11] = target: ETV5 (Homo sapiens, UniProt P41161 1-510); conditions: protein: recombinant; tags: N-terminal GST; dsDNA, one strand shown
# Chain of ETV5 (P41161 whole entry): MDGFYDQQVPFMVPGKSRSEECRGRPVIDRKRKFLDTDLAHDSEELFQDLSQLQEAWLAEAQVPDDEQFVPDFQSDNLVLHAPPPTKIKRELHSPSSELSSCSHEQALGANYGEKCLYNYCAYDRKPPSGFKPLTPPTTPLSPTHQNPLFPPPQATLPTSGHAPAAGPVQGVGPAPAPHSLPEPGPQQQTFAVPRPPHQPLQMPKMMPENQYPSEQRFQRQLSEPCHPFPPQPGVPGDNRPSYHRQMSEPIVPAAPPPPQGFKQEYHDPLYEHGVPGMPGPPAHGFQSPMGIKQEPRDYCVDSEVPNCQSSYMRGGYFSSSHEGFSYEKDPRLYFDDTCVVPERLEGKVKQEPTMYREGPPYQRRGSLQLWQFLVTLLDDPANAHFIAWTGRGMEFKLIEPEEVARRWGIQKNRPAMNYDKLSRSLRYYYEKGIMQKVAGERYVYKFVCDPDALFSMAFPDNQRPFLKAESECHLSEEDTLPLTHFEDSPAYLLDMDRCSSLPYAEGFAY
# Outline: as §1
# [12] = target: HSF1 (Homo sapiens, UniProt Q00613 1-529); conditions: protein: recombinant; tags: N-terminal GST; chain copies: 3; dsDNA, one strand shown
# Chain of HSF1 (Q00613 whole entry): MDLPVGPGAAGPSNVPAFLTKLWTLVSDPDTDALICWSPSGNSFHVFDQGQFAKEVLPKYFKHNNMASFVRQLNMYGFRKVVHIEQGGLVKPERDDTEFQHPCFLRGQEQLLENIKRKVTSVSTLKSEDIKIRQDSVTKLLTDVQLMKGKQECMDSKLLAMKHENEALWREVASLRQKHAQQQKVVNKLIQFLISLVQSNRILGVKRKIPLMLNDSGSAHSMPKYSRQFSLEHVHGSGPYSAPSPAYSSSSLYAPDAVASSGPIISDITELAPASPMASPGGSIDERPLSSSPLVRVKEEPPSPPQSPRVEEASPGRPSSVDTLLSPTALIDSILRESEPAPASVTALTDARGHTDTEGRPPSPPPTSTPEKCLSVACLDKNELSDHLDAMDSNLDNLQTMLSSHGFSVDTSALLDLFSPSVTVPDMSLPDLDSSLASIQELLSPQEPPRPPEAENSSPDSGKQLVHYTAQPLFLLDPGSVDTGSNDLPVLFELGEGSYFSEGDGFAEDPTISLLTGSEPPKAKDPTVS
# Outline: as §1
# [13] = target: T8, SPIC (Homo sapiens, UniProt Q8N5J4 1-248); conditions: protein: recombinant; tags: N-terminal GST; dsDNA, one strand shown
# T8 sequence: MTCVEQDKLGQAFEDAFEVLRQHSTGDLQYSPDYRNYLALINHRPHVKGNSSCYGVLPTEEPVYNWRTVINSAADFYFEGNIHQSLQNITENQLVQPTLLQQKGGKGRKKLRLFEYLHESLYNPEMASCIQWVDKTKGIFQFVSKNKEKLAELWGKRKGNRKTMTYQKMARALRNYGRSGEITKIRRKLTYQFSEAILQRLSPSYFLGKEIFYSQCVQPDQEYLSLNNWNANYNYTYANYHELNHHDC
# Outline: as §1
# [14] = target: ELF4 (Homo sapiens, UniProt Q99607 1-663); conditions: protein: recombinant; tags: N-terminal GST; dsDNA, one strand shown
# Chain of ELF4 (Q99607 whole entry): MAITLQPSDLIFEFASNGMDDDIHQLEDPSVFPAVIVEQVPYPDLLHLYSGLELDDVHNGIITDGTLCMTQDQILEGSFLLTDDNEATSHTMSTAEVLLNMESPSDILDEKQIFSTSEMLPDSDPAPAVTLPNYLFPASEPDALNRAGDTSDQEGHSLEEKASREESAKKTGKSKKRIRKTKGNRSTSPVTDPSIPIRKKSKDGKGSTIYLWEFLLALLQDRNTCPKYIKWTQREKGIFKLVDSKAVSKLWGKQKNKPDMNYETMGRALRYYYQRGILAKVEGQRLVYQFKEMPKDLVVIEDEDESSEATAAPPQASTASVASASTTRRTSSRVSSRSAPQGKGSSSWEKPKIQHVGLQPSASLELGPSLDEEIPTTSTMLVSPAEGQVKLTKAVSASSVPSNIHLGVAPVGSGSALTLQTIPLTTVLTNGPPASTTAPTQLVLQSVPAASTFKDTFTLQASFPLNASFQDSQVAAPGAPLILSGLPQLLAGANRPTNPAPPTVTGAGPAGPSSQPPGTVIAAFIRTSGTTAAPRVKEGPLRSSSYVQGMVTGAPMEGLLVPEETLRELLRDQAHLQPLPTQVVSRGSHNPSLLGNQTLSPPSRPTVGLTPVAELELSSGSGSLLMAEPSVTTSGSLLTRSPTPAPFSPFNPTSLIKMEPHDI
# Outline: as §1
# [15] = target: T9, ELK4 (Homo sapiens, UniProt P28324-2 1-405); conditions: protein: recombinant; tags: N-terminal GST; dsDNA, one strand shown
# T9 sequence: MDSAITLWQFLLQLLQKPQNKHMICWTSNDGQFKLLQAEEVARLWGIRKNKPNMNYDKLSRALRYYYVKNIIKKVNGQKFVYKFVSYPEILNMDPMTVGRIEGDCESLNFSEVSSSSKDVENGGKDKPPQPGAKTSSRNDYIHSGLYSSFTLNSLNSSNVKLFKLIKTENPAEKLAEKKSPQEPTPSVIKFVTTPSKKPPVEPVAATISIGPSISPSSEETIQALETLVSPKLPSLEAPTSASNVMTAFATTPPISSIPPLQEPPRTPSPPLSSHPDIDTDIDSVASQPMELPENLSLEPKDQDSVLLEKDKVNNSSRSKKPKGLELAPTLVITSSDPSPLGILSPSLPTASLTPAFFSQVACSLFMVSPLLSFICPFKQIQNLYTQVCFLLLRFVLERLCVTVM
# Outline: as §1
# [16] = target: T10, ETV2 (Homo sapiens, UniProt O00321 1-342); conditions: protein: recombinant; tags: N-terminal GST; dsDNA, one strand shown
# T10 sequence: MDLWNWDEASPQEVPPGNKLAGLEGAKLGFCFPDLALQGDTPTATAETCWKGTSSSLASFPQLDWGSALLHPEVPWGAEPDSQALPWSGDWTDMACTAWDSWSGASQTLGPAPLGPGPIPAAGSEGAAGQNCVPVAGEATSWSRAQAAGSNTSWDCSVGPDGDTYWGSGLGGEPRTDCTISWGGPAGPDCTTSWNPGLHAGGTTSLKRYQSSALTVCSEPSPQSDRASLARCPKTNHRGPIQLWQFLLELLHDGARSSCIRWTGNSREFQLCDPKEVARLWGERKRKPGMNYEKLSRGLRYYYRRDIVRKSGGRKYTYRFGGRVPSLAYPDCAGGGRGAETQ
# Outline: as §1
# [17] = target: T11, ELF3 (Homo sapiens, UniProt P78545 1-371); conditions: protein: recombinant; tags: N-terminal GST; dsDNA, one strand shown
# T11 sequence: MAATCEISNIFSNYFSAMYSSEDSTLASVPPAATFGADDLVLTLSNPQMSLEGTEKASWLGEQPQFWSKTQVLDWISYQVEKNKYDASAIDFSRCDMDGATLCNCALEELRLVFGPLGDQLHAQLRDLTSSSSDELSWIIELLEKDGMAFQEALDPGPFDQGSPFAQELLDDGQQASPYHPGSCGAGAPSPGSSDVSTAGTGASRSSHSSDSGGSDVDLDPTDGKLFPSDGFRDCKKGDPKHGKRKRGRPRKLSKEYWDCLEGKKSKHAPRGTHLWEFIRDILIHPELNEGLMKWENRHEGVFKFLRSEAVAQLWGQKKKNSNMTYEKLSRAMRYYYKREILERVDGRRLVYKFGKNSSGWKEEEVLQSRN
# Outline: as §1
# [18] = target: CRX (Homo sapiens, UniProt O43186 1-299); conditions: protein: recombinant; tags: N-terminal GST; dsDNA, one strand shown
# Chain of CRX (O43186 whole entry): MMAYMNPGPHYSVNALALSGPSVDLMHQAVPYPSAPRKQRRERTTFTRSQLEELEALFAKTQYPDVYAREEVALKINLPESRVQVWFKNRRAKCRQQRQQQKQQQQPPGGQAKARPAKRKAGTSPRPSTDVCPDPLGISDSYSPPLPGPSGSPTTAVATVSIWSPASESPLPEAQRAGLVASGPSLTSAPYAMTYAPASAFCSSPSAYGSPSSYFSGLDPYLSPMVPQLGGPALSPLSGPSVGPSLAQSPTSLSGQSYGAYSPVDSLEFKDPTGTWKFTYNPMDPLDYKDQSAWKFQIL
# Outline: as §1
# [19] = target: ETV1 (Homo sapiens, UniProt P50549 1-477); conditions: protein: recombinant; tags: N-terminal GST; dsDNA, one strand shown
# Chain of ETV1 (P50549 whole entry): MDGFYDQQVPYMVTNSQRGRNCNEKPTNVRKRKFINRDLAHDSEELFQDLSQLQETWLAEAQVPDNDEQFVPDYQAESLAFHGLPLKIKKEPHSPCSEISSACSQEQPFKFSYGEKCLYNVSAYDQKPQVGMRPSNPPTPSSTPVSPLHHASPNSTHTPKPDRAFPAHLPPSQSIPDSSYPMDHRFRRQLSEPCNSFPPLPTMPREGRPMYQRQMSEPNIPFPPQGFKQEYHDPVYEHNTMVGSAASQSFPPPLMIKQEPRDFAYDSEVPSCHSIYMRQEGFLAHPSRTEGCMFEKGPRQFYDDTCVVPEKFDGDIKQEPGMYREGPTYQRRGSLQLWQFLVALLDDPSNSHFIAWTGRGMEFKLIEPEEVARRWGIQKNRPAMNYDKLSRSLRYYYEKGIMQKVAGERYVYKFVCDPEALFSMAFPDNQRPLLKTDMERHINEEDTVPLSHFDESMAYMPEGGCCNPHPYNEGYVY
# Outline: as §1
sequence,measurement,setting,value
TTCCAT,binding signal,[1],"1.38 fold enrichment (6-mer frequency, TF over GST control)"
same,binding signal,[2],"1.29 fold enrichment (6-mer frequency, TF over GST control)"
same,binding signal,[3],"1.22 fold enrichment (6-mer frequency, TF over GST control)"
same,binding signal,[4],"1.25 fold enrichment (6-mer frequency, TF over GST control)"
same,binding signal,[5],"1.33 fold enrichment (6-mer frequency, TF over GST control)"
same,binding signal,[6],"1.28 fold enrichment (6-mer frequency, TF over GST control)"
same,binding signal,[7],"1.34 fold enrichment (6-mer frequency, TF over GST control)"
same,binding signal,[8],"1.32 fold enrichment (6-mer frequency, TF over GST control)"
same,binding signal,[9],"1.28 fold enrichment (6-mer frequency, TF over GST control)"
same,binding signal,[10],"1.18 fold enrichment (6-mer frequency, TF over GST control)"
same,binding signal,[11],"1.36 fold enrichment (6-mer frequency, TF over GST control)"
same,binding signal,[12],"1.74 fold enrichment (6-mer frequency, TF over GST control)"
same,binding signal,[13],"1.19 fold enrichment (6-mer frequency, TF over GST control)"
same,binding signal,[14],"1.27 fold enrichment (6-mer frequency, TF over GST control)"
same,binding signal,[15],"1.42 fold enrichment (6-mer frequency, TF over GST control)"
same,binding signal,[16],"1.23 fold enrichment (6-mer frequency, TF over GST control)"
same,binding signal,[17],"1.2 fold enrichment (6-mer frequency, TF over GST control)"
same,binding signal,[18],"1.43 fold enrichment (6-mer frequency, TF over GST control)"
same,binding signal,[19],"1.25 fold enrichment (6-mer frequency, TF over GST control)"
